Laboratory results: PubChem BioAssay (NCI)
About 79,000 compounds went through this panel and 15% of them were active in at least one assay; those are over-represented in the sample as a whole. Activity calls are given as the source filed them. Rule as the data show it: active = growth inhibition above about 70%; inactive = the rest.

Columns and labels:
[1] = NCI Yeast Anticancer Drug Screen. Data for the rad50 strain (AID 155);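 also: 0% = growth of vehicle-only cultures of the same strain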; details: S. cerevisiae rad50 strain growth inhibition; at 50.0 µM; active compounds read high
Summary of the method: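 Vehicle-treated cultures provide the reference for the growth inhibition reported for compound-exposed, repair-deficient yeast.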

[2] = NCI Yeast Anticancer Drug Screen. Data for the mec2-1 strain (AID 157); details: S. cerevisiae mec2-1 strain, at 50.0 µM, active compounds read high
Summary of the method: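 Yeast mec2-1 mutant treated with compound. Readout: growth inhibition vs vehicle controls.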

[3] = NCI Yeast Anticancer Drug Screen. Data for the sgs1 mgt1 strain (AID 161);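 also: 0% = growth of cultures given vehicle only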; details: S. cerevisiae sgs1 mgt1 strain, at 50.0 µM, active compounds read high
Summary of the method: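 Inhibition of yeast growth, normalised to vehicle-treated controls, is reported for a strain bearing genetic alterations in DNA damage repair.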

[4] = NCI Yeast Anticancer Drug Screen. Data for the cln2 rad14 strain (AID 165);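 also: 0% = growth equal to vehicle treated cultures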; details: S. cerevisiae cln2 rad14 strain, at 50.0 µM, active compounds read high
Summary of the method: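 cln2 rad14 yeast strain; compound exposure; growth inhibition read vs vehicle controls.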

[5] = NCI Yeast Anticancer Drug Screen. Data for the bub3 strain (AID 167); details: S. cerevisiae bub3 mutant strain, at 50.0 µM, active compounds read high
Summary of the method: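 Mutant yeast screening strain plus compound; vehicle-treated cultures serve as the 0% inhibition reference.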

[6] = NCI Yeast Anticancer Drug Screen. Data for the mlh1 rad18 strain (AID 175); details: S. cerevisiae mlh1 rad18 strain growth inhibition; at 50.0 µM; active compounds read high
Summary of the method: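 Yeast w/ defined DNA-repair lesions; compound exposure; growth vs vehicle controls → % inhibition.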

Measured: growth inhibition

FC12CCC(F)(CC1)CC2
inactive: [1] -7.85% | [2] 20.1% | [3] -7.5% | [4] -13.9% | [5] 7.6% | [6] -2.55%

CC1CC=CCC1C(=O)OC/C=C/COC(=O)C1CC=CCC1C (stereo unspecified)
inactive: [1] 29.4% | [2] -19.9% | [3] 8.65% | [4] -9.9% | [5] 14.9% | [6] -4.65%

c1ccc2c(c1)cc1ccc3cc4ccccc4c4nnc2c1c34
inactive: [1] -23.1% | [2] -7.3% | [3] -10.2% | [4] -16.8% | [5] -11.9% | [6] -14.6%

CCCCCC(=O)NC(=O)Nc1ccccc1OC
inactive: [1] -13.6% | [2] -1.05% | [3] -4.35% | [4] -24.1% | [5] 0.65% | [6] -1.55%

O=C(OC1C#CCSCC#C/C=C\1)c1ccc2c(c1)C(=O)c1ccccc1C2=O (stereo unspecified)
inactive: [1] -0.05% | [2] -34% | [3] -53.2% | [4] -37% | [5] -16.9% | [6] -61.6%

c1ccc2cc(C3OCCCO3)ccc2c1
inactive: [1] 19.4% | [2] 10.2% | [3] -2.05% | [4] -62.9% | [5] -2.45% | [6] 4.2%

CSc1cc(C)c(C#N)c(SC)n1
inactive: [1] -32.6% | [2] -32.1% | [3] -12.9% | [4] -5.7% | [5] 0.05% | [6] -12.4%

CC1COC(c2ccc(Cl)cc2)O1 (stereo unspecified)
inactive: [1] 12.2% | [2] 18.1% | [3] 22% | [4] 20.4% | [5] -1.25% | [6] 12.7%

CCC[CH2][Sn]1([CH2]CCC)[O]C2C(CO)OC(n3c(Br)c(C(N)=O)c4c(N)ncnc43)C2[O]1 (stereo unspecified)
active: [1] 98.3% | [2] 98.4% | [3] 98.7% | [4] 97.5% | [5] 97.5% | [6] 98.5%

O=c1cc(NCc2cccc([N+](=O)[O-])c2)[nH]c(=O)[nH]1
inactive: [1] 0.1% | [2] 8.2% | [3] 5.05% | [4] -12.6% | [5] -5.5% | [6] 6.6%

O=C(C[N+]12CN3CN(CN(C3)C1)C2)c1cccc2ccccc12
inactive: [1] 11.2% | [2] -11.6% | [3] 9.35% | [4] -3.2% | [5] -4.7% | [6] 14.6%

CCCCOC(=O)C(C)O (stereo unspecified)
inactive: [1] 41.1% | [2] 16.3% | [3] 21.6% | [4] 19.3% | [5] 0.05% | [6] 24.9%

CCOC(=O)/C=C/C(=O)NN
inactive: [1] 11.4% | [2] -6.35% | [3] 2.6% | [4] -26% | [5] 0.4% | [6] 5.6%

O=C1C=C(c2ccccc2)Sc2ccccc2N1
inactive: [1] 25.9% | [2] 34.5% | [3] 19.1% | [4] -1.4% | [5] 26.1% | [6] 53.2%

Oc1ccccc1/C=N\Sc1ccc(Br)cc1
inactive: [1] 23.9% | [2] 13.8% | [3] 22% | [4] 4.25% | [5] 3.95% | [6] 17%

CCC1(C)CC(=O)N(C/C=C(\C)CCC(=O)O)C(=O)C1
inactive: [1] -3.35% | [2] 4.5% | [3] -0.45% | [4] -8.4% | [5] 7% | [6] -7.45%

CCOC(=O)C(C#N)C1=CC(=O)C(=O)c2ccc(OC)cc21 (stereo unspecified)
inactive: [1] 14% | [2] 11.3% | [3] -5.5% | [4] 27.9% | [5] -9.95% | [6] 9.1%

C/C(=N\NC(N)=S)c1ccc(/C(C)=N/NC(N)=S)cc1
inactive: [1] -44.6% | [2] -0.25% | [3] 0.8% | [4] -13.2% | [5] -1.2% | [6] -19.6%

N#Cc1c(O)c(N=Nc2ccccc2F)c(=O)n2c1[nH]c1ccccc12
inactive: [1] -24.4% | [2] -15.7% | [3] -10.4% | [4] 4.1% | [5] -6.85% | [6] -47.8%

CCC(=O)C1(CCCN(C)C)c2ccccc2Sc2ccccc21
inactive: [1] -14.3% | [2] 2.45% | [3] -8.6% | [4] -38.1% | [5] -2.35% | [6] 4.6%

O=C(CN1CCOCC1)NC(=O)c1ccccc1
inactive: [1] -3.6% | [2] -3.6% | [3] 6.25% | [4] 1.5% | [5] -0.1% | [6] -10.7%

COC(=O)C1CCC=CC1OC(C)=O (stereo unspecified)
inactive: [1] 1.65% | [2] -12.6% | [3] 2.6% | [4] 4.45% | [5] 5.25% | [6] 3.2%

O=C(O)c1ccc(CSc2ccccc2C(=O)O)cc1
inactive: [1] 16.4% | [2] -16.6% | [3] -6.95% | [4] 15.4% | [5] -14.7% | [6] 33.8%

COc1onc(C)c1CC(=O)O
inactive: [1] 2.7% | [2] 1.2% | [3] -7.3% | [4] -32.1% | [5] -8.65% | [6] 2.75%

O=C(CC[n+]1ccccc1)Nc1ccc(F)cc1F
inactive: [1] 11.4% | [2] -1.55% | [3] 26.1% | [4] 20.9% | [5] 33.6% | [6] 17.3%

C#CCOC(=O)c1ccc(OC(C)=O)cc1
inactive: [1] -3.45% | [2] 1.45% | [3] 10.1% | [4] 3.45% | [5] 14.2% | [6] -1.65%

c1ccc(C(=C2C(=C(c3ccccc3)c3ccccc3)c3nc4ccccc4nc32)c2ccccc2)cc1
inactive: [1] 26.8% | [2] 8.8% | [3] 7% | [4] 16.9% | [5] -1.05% | [6] 8.1%

O=C(/C=C/c1ccccc1)NC(=S)Nc1ccc(F)c([N+](=O)[O-])c1
inactive: [1] 7.6% | [2] 6.05% | [3] 7.85% | [4] 12.7% | [5] 21.6% | [6] 12.2%

CN(C)/C=N/NC(=O)C(O)c1ccccc1 (stereo unspecified)
inactive: [1] 10.3% | [2] 2.2% | [3] 4.45% | [4] 18.2% | [5] 34.4% | [6] -19.6%

C/C(CCn1[nH]c(=O)ccc1=O)=N\OCCCc1ccccc1
inactive: [1] 2.7% | [2] -27.6% | [3] 11.7% | [4] 16.3% | [5] -3% | [6] 11.5%

COC1OC2COC1(OCc1ccccc1)C1OC(C)(C)OC21 (stereo unspecified)
inactive: [1] -23.8% | [2] -5.85% | [3] -29.9% | [4] -0.8% | [5] -26.2% | [6] 5.35%

CC1=NN(C(=O)c2ccccc2)C(=O)C1N=Nc1ccc([N+](=O)[O-])cc1 (stereo unspecified)
inactive: [1] -3.3% | [2] -5.5% | [3] -2.5% | [4] -10.8% | [5] 0% | [6] -3.35%

O=C(CC(O)(C(F)(F)F)C(F)(F)F)c1ccc(Cl)c([N+](=O)[O-])c1
active: [1] 97.2% | [2] 99.2% | [3] 99.1% | [4] 96.6% | [5] 97.7% | [6] 98.8%

Clc1ccc2c(NCCCCN=Cc3ccccc3)ccnc2c1
inactive: [1] -9.55% | [2] -27.2% | [3] -14% | [4] -10.4% | [5] 15.3% | [6] -12.7%

O=C(N(CCc1ccc(O)cc1)Cc1ccc2c(c1)OCO2)C(F)(F)F
active: [1] 98% | [2] 96.8% | [3] 92.4% | [4] 92.4% | [5] 97.2% | [6] 98.6%

CC12CCC3C(CCC4CC(OC5CCCCO5)CCC43C)C1CC/C2=C/C#N (stereo unspecified)
inactive: [1] 29.4% | [2] -7.5% | [3] 10.1% | [4] 10.3% | [5] 1.75% | [6] -2.65%

CCCNCCCCC(C)Nc1cc(OC)cc2cccnc12 (stereo unspecified)
inactive: [1] 7.1% | [2] -14.8% | [3] -15.6% | [4] -21.1% | [5] 8.2% | [6] 23.9%

CCOC(=O)C1=NNC(=O)C1
inactive: [1] 4.4% | [2] -2.95% | [3] 2.35% | [4] 9.85% | [5] -0.3% | [6] 4.75%

Oc1c(Cl)cc(Cl)cc1CN(Cc1cc(Cl)cc(Cl)c1O)c1ccccc1
inactive: [1] 15.8% | [2] 16.9% | [3] 40.8% | [4] 52.1% | [5] 27.1% | [6] 12.7%

Cc1nn(-c2nc(-c3ccccc3)cs2)c(C)c1C
inactive: [1] -6.05% | [2] -8.6% | [3] -20.6% | [4] 2.9% | [5] -0.5% | [6] -8.2%

CC(=O)c1ccc(CCCCc2ccc([N+](=O)[O-])cc2)cc1
inactive: [1] -4.2% | [2] -17.8% | [3] 16.5% | [4] -59.5% | [5] 18.2% | [6] -32%
